According to PubChem BioAssay (NCATS):
“And” between values parts separate entries of the source, which are not always exact repeats. Equal entries are not always repeated. Records with an inconclusive call do not appear. The source made the active and inactive calls. Unless noted, calls come from the whole dose curve; as a rule, active = well fitted curve in the direction sought with a large enough effect; inconclusive = small, poorly fitted or top-dose-only effect, or another doubt; inactive = no such curve, though single readings can be large; an effect the other way counts as inactive or inconclusive.

Tests used:
[1] = Cell Viability - BJ (AID 421; calls by dose curve;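 note: potency is the fitted concentration of half-maximal effect; cells exposed to compound for 40 hours at 37 °C before readout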); conditions: BJ fibroblast viability, qHTS
Method in brief: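 Luminescent ATP signal (CellTiter-Glo, 20 min at room temperature) served as the read-out of viable BJ cells after 40 hours of compound treatment. Responses were scaled between DMSO and 100 uM tamoxifen, and AC50 values were obtained by Hill modeling.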

[2] = Cell Viability - Jurkat (AID 426;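 active = dose-dependent loss of cell ATP signal giving a full or clear fitted curve, ranked by lower potency value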; note: potency is the fitted concentration of half-maximal effect); conditions: qHTS
Method in brief: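 Seed 5000 Jurkat E6-1 cells/well; add compound; incubate 40 hr at 37 °C; add CellTiter-Glo; wait 20 min at room temperature; read luminescence. Fit concentration-response with Hill equation for AC50.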

[3] = Cell Viability - Hek293 (AID 427;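 active = compounds whose dose-response curve shows a full or clear partial loss of cell viability, called from curve shape rather than a numeric limit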;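 note: potency is the fitted concentration of half-maximal effect; cells exposed to compound for 40 hours at 37 °C before reading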); conditions: qHTS
Method in brief: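 Luminescent ATP read-out (CellTiter-Glo, 20 min RT) after 40 hr compound exposure at 37 °C in complete medium. Signal normalized to DMSO (basal) and 100 uM tamoxifen (100% inhibition); concentration-response fitted with the standard Hill equation to give AC50.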

[4] = Cell Viability - HepG2 (AID 433; calls by dose curve;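 note: potency is the fitted concentration of half-maximal effect; potency for ATP loss meaning cytotoxicity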); conditions: qHTS
Method in brief: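 HepG2 cells, 1500 per well, treated 40 hr at 37 °C in complete medium; viability from intracellular ATP by CellTiter-Glo luminescence. Normalized to DMSO and 100 uM tamoxifen; AC50 from Hill fit of qHTS concentration-response.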

[5] = Cell Viability - SK-N-SH (AID 435; calls by dose curve;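 note: potency is the fitted concentration of half-maximal effect; compound exposure lasted 40 h at 37 °C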); conditions: SK-N-SH neuroblastoma cell viability qHTS
Method in brief: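 SK-N-SH neuroblastoma cells (1500/well) treated 40 h at 37 °C in complete medium; viability read as cellular ATP by CellTiter-Glo luminescence. Normalized to DMSO and 100 uM tamoxifen; AC50 from Hill fits of qHTS concentration-response.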

[6] = Cell Viability - Renal Proximal Tubule (AID 545); conditions: renal proximal tubule cells viability; series mostly up to 91.7 µM;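 note: 0% = DMSO only and -100% = 100 µM tamoxifen; nearly all actives have a fitted effect of over 40% in size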
Method in brief: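 Rat renal proximal tubule primary cells, 1000/well, exposed to compounds for 40 hr at 37 °C in complete medium; cellular ATP read by CellTiter-Glo luminescence. AC50 from concentration-response fitted with standard Hill equation.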

[7] = Cellular Toxicity (caspase-3) HUV-EC-C (AID 656); conditions: HUV-EC-C cells, caspase-3 activation (apoptosis), vehicle = 0, 100 µM tamoxifen = 100%; series mostly up to 92.2 µM;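 note: 0% = DMSO basal and 100% = 100 µM tamoxifen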
Method in brief: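 HUV-EC-C cells (1000/well) in complete medium, compound-treated 16 h at 37 °C; caspase-3/7 activity read by Caspase-Glo 3/7 luminescence. Normalized to DMSO (basal) and 100 uM tamoxifen (100%); AC50 from Hill-equation concentration-response fits.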

[8] = Cellular Toxicity (caspase-3) SHSY5Y (AID 657); conditions: SH-SY5Y caspase-3 activation, DMSO zero, 10 µM staurosporine = 100%; series mostly up to 91.7 µM
Method in brief: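 SH-SY5Y human neuroblastoma cells, 1500/well, exposed to compound for 16 hours at 37 °C in complete medium. Caspase-3/7 activity read by Caspase-Glo luminescence after 1 hr at room temperature, normalized to DMSO and 10 uM staurosporine; AC50 from Hill fit.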

[9] = Cellular Toxicity (caspase-3) MRC-5 (AID 659); conditions: MRC-5 cells, luminescence, normalized: DMSO 0%, 10 µM staurosporine 100%; series mostly up to 91.7 µM
Method in brief: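 MRC-5 human normal lung fibroblasts, 1500 cells/well, treated 16 h at 37 °C in complete medium. Caspase 3/7 measured by Caspase-Glo luminescence after 1 h at room temperature. Normalized to DMSO and 10 uM staurosporine; AC50 from Hill fit.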

[10] = MultiTox-Fluor Cytotoxicity Assay - LYMP1-002 - Live Cells (AID 955); conditions: LYMP1-002 lymphoblastoid live-cell protease fluorescence viability; series mostly up to 46.1 µM; note: % is set by controls: 0 for no effect and ±100 for the full control effect
Method in brief: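 Cytotoxicity in the human lymphoblastoid line LYMP1-002 is measured as loss of live-cell protease activity after 16 h treatment in complete culture medium. AC50 is derived from Hill-equation fits of qHTS concentration-response data.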

[11] = Cell Viability - LYMP1-003 - Assay at 24 hr (AID 963); conditions: LYMP1-003 lymphoblastoid cell viability; series mostly up to 92.2 µM;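 note: plate controls were DMSO only for no effect and tetraoctylammonium bromide positive control for full effect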
Method in brief: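 Acute toxicity in LYMP1-003 lymphoblastoid cells: 24 hr compound treatment at 37 C, ATP measured with CellTiter-Glo after 30 min at room temperature. AC50 derived by fitting the Hill equation to qHTS titrations.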

[12] = Cell Viability - LYMP2-009 (AID 968); conditions: LYMP2-009 lymphoblastoid cell viability; series mostly up to 92.2 µM;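 note: 0% = DMSO alone and the full-kill end = tetraoctylammonium bromide at 92 µM; nearly all actives have a fitted effect of over 55% in size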
[13] = Cell Viability - LYMP2-017 (AID 972); conditions: LYMP2-017 lymphoblastoid cell viability; series mostly up to 92.2 µM;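 note: cells exposed to compound for 24 hours at 37 °C; % is set by controls: 0 for no effect and ±100 for the full control effect; nearly all actives have a fitted effect of over 55% in size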
Method in brief: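 Steps: plate 2500 lymphoblastoid cells per well; incubate 5 hr at 37 C; add compound across a concentration series and incubate 24 hr at 37 C; add CellTiter-Glo and read luminescence after 30 min at room temperature; fit Hill curves for AC50.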

[14] = Cell Viability - LYMP2-025 (AID 976); conditions: LYMP2-025 lymphoblastoid cell viability; series mostly up to 92.2 µM;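 note: plate controls were DMSO only for no effect and tetraoctylammonium bromide control for full effect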
Method in brief: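 In qHTS format, LYMP2-025 lymphoblastoid cells in complete culture medium received compound for 24 hr; ATP-based CellTiter-Glo signal gave viability, with AC50 derived by Hill equation.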

[15] = Cell Viability - LYMP2-016 (AID 984); conditions: LYMP2-016 lymphoblastoid cell viability, qHTS; series mostly up to 92.2 µM;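 note: cells exposed to compound for 24 hours at 37 °C; % is set by controls: 0 for no effect and ±100 for the full control effect; nearly all actives have a fitted effect of over 55% in size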
Method in brief: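 Human lymphoblastoid LYMP2-016 cells, 2500 per well, treated with compounds for 24 h at 37 C. Viability read as intracellular ATP by CellTiter-Glo luminescence after 30 min at room temperature; AC50 from Hill fits of concentration-response.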

[16] = Cell Viability - LYMP2-024 (AID 988); conditions: LYMP2-024 lymphoblastoid cell viability; series mostly up to 92.2 µM;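 note: plate controls were DMSO only for no effect and 92 µM tetraoctylammonium bromide for full effect; nearly all actives have a fitted effect of over 60% in size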
Method in brief: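 Acute toxicity is measured as concentration-dependent loss of intracellular ATP in a human lymphoblastoid line treated 24 hours at 37 C. Luciferase luminescence quantifies ATP; AC50 values come from standard Hill-equation modelling.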

[17] = qHTS Assay for Identification of Small Molecule Inducers of Hypoxia Response (AID 2120; active = well fitted curve in the direction sought with a large enough effect in the signal ratio, with a control signal flat, not every such curve was filed as active; the % refers to the signal ratio; note: 0% is about no effect); conditions: hypoxia response reporter cells, beta-lactamase ratio readout; series mostly up to 104 µM
Method in brief: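 Induction of beta-lactamase reporter activity was measured in CellSensor HRE-bla ME-180 cells after 17 h compound treatment at 37 degrees C, using CCF4 substrate and the 460nm/530nm emission ratio to derive AC50 values.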

[18] = qHTS assay for small molecule agonists of retinoid X receptor alpha signaling (AID 588544); conditions: HEK293T RXRa-UAS-bla, beta-lactamase reporter, 18 h; 530 nm emission
[19] = biological target: Peroxisome proliferator-activated receptor alpha (Homo sapiens) (UniProt Q07869); experiment: qHTS assay for small molecule agonists of the peroxisome proliferator-activated receptor alpha (PPARalpha) signaling pathway (AID 651778); conditions: PathHunter PPARalpha complementation, chemiluminescence, 6 h; stronger effect = higher value; note: % of control where 0% means no effect
Method in brief: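 Enzyme-fragment complementation assay in which ligand-bound PPARalpha translocates and forms an active enzyme that generates chemiluminescence. Cells were plated overnight, exposed to compound for 6 hr at 37 C, and then given detection reagent for 60 min at room temperature.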

[20] = qHTS assay for small molecule agonists of the antioxidant response element (ARE) signaling pathway measured by Nrf2-dependant transcriptional activity - cell viability counter screen (AID 720653; active = well fitted curve in the direction sought with a large enough effect in the repeat runs; an effect the other way counts as inactive or inconclusive; note: % is set by controls: 0 for no effect and ±100 for the full control effect); conditions: ARE-bla HepG2 viability, CellTiter-Glo ATP luminescence, 16 h; stronger effect = lower value
Method in brief: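 ARE-bla HepG2 cells treated with compounds for 16 h at 37C; this counter screen measures viability as intracellular ATP by CellTiter-Glo luminescence after 30 min at room temperature.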

Peroxisome proliferator-activated receptor alpha (Homo sapiens), sequence (Q07869 whole entry, looked up, the tested form may be a part): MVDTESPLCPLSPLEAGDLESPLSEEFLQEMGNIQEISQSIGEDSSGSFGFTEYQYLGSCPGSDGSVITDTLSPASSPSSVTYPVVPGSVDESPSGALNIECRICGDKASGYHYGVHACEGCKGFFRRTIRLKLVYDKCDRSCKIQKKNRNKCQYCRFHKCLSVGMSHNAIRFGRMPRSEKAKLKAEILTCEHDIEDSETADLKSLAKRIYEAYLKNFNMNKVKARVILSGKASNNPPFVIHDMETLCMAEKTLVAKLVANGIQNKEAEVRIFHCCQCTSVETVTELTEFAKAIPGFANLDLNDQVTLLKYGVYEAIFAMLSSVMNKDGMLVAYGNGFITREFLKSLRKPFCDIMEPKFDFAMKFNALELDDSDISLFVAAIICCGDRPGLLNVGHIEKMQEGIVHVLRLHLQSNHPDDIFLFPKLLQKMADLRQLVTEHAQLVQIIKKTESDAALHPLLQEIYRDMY

CCCCOC(=O)c1ccccc1N
-10.9%: max response [18]
inactive: Potency [1] > 92 µM | Potency [2] > 92 µM | Potency [3] > 92 µM | Potency [4] > 92 µM | Potency [5] > 92 µM | outcome [6] | outcome [7] | outcome [8] | outcome [9] | outcome [10] | outcome [11] | Potency [12] | Potency [13] | Potency [14] | Potency [15] | Potency [16] | Potency [17] | max response [19] -4.62% | max response [20] 4.85%

CN(C)N=O
-8.99%: max response [18]
inactive: Potency [1] > 92 µM | Potency [2] > 92 µM | Potency [3] > 92 µM | Potency [4] > 92 µM | Potency [5] > 92 µM | outcome [6] | outcome [7] | outcome [8] | outcome [9] | outcome [10] | outcome [11] | Potency [12] | Potency [13] | Potency [14] | Potency [15] | Potency [16] | Potency [17] | max response [19] 0.541% | max response [20] -2.49%

Nn1cnnc1
inactive: Potency [1] > 92 µM | Potency [2] > 92 µM | Potency [3] > 92 µM | Potency [4] > 92 µM | Potency [5] > 92 µM | outcome [6] | outcome [7] | outcome [8] | outcome [9] | outcome [10] | outcome [11] | Potency [12] | Potency [13] | Potency [14] | Potency [15] | Potency [16] | Potency [17] | max response [19] -0.452% | max response [20] -3.98%
6.31%: max response [18]

c1ccc(NNc2ccccc2)cc1
-6.25% and -9.7%: max response [18]
inactive: Potency [1] > 92 µM | Potency [2] > 92 µM | Potency [3] > 92 µM | Potency [4] > 92 µM | Potency [5] > 92 µM | outcome [6] | outcome [7] | outcome [8] | outcome [9] | outcome [10] | outcome [11] | Potency [12] | Potency [13] | Potency [14] | Potency [15] | Potency [16] | Potency [17] | max response [19] -1.84% and -2.39% | max response [20] 0.997% and 18.6%

O=C(O)c1cccc(Cl)c1
-9.83%: max response [18]
inactive: Potency [1] > 92 µM | Potency [2] > 92 µM | Potency [3] > 92 µM | Potency [4] > 92 µM | Potency [5] > 92 µM | outcome [6] | outcome [7] | outcome [8] | outcome [9] | outcome [10] | outcome [11] | Potency [12] | Potency [13] | Potency [14] | Potency [15] | Potency [16] | Potency [17] | max response [19] -1.81% | max response [20] -8.47%
